According to PubChem BioAssay (Tox21):
Activity calls are given as the source filed them. A call without a number means that no potency is given here. Calls follow the shape of the full dose curve.

experiment: G protein-coupled receptor (GPCR) small molecule agonists, calcium flux assay: HEK293 wild type cell line counter screen (AID 1920065); conditions: HEK293 WT calcium flux, fluorescence, agonist mode; series mostly up to 57.6 µM
Text: U.S. Tox21 Program National Center for Advancing Translational Sciences [NCATS] Division of Preclinical Innovation [DPI] U.S. Environmental Protection Agency [EPA] National Institutes of Environmental Health Sciences [NIEHS] National Toxicology Program [NTP] U.S. Food and Drug Administration [FDA] Assay overview: The increased intracellular calcium release that occurred upon G protein-coupled receptor (GPCR) activation led to the frequent use of calcium flux assays to detect GPCR activation. For the purpose of studying and screening compounds that may activate GPCR, receptor-overexpressing models were typically generated using Hek293 wild-type (WT) cells. In order to eliminate the compounds that may have induced calcium release for non-specific activation, a counter-assay utilizing calcium flux on Hek293 WT cells was performed. The data were formulated in order to serve as a control for any calcium flux detection utilizing Hek293 cells with either GPCR overexpression or gene modification. The procurement of Hek293 WT cells from ATCC. Fluorescence intensity can be utilized to determine the activation of the compound in a calcium flux assay. As a counter control, this cell line was utilized to screen the Tox21 10K compound library.
Assay Protocol Summary: Hek293 cells were dispensed at 1500cells/4uL/well in 1536-well black wall/clear bottom plates using a multidrop dispenser. After the assay plates were incubated at a 37 C/5% CO2 incubator for 18 hours, 4 uL of Calcium Dye Solution was added to each well. The plates were incubated at 37 C for 1 hour. For agonist mode, 23 nL of compounds dissolved in DMSO, positive control (ATP) or DMSO only was transferred to the assay plate by a pin tool station. The fluorescence intensity in the plates was measured using FDSS 7000EX kinetic plate reader with a filter set of Ex/Em=480/540 for 3 min at 1 sec intervals. Each test compound was measured at 15 concentrations and in triplicates.

| SMILES | Potency |
| --- | --- |
| Oc1ccc2ccccc2c1 | inactive |
| CC(C)(C)C1CCCCC1=O (stereo not given) | inactive |
| CC(CO)(CO)CO | inactive |
| OCCN1CCN(CCCN2c3ccccc3Sc3ccc(C(F)(F)F)cc32)CC1 | inactive |
| Cc1ccc(-c2cc(C(F)(F)F)nn2-c2ccc(S(N)(=O)=O)cc2)cc1 | inactive |
| Oc1cc2ccccc2c2ccccc12 | inactive |
| CCCCCCCCCCCCCBr | inactive |
| CC(=O)N1CCN(c2ccc(OC[C@H]3CO[C@](Cn4ccnc4)(c4ccc(Cl)cc4Cl)O3)cc2)CC1 | inactive |
| CCn1nc(C(=O)O)c(=O)c2cc3c(cc21)OCO3 | inactive |
| CSc1ccc(Oc2ccc(S(N)(=O)=O)cc2CN(C)C)cc1C | inactive |
| COc1ccc(COC=O)cc1 | inactive |
| CCCc1ccc(OCC(=O)N2CCN(C(=O)COc3ccc(CCC)cc3OC)CC2)c(OC)c1 | inactive |
| CCN1CCN(C(=O)N[C@@H](C(=O)N[C@@H]2C(=O)N3C(C(=O)O)=C(CSc4nnnn4C)CS[C@H]23)c2ccc(O)cc2)C(=O)C1=O | inactive |
| COc1cccc(N(C)C(=S)Oc2ccc3c(c2)CCCC3)n1 | inactive |
| C=CCCCCCCC=C | inactive |
| CC(C)CCCCCCN | inactive |
| Cn1c(NCCN(CCO)CCCc2ccc([N+](=O)[O-])cc2)cc(=O)n(C)c1=O | inactive |
| CC(C)=CCNc1ncnc2c1ncn2[C@@H]1O[C@H](CO)[C@@H](O)[C@H]1O | inactive |
| Fc1ccccc1[C@@H](F)COC1CCC(Nc2ncnc3[nH]ncc23)CC1 (stereo not given in full) | inactive |
| COc1ccc(-c2ccc3cc(C(=O)O)ccc3c2)cc1C12CC3CC(CC(C3)C1)C2 | inactive |

| SMILES | Potency |
| --- | --- |
| Cc1ccc(C(C)C)cc2c(C)ccc1-2 | inactive |
| CN(C)CCN(Cc1ccccc1)c1ccccn1 | inactive |
| C[C@H]1[C@@H](c2ccccc2)NC(=O)N1C | inactive |
| O=C(O)c1cc(C(=O)O)cc(C(=O)O)c1 | inactive |
| CC1(C)C(=O)N(Br)C(=O)N1Br | inactive |
| Clc1ccc(C(Cn2ccnc2)OCc2ccsc2Cl)c(Cl)c1 (stereo not given) | inactive |
| COC(=O)c1nc(Cl)c(Cl)nc1N | inactive |
| CC(=O)OCC(=O)[C@@]1(O)[C@H](C)C[C@H]2[C@@H]3CCC4=CC(=O)C=C[C@]4(C)[C@@]3(F)[C@@H](O)C[C@@]21C | inactive |
| Clc1ccc(Cn2c(CN3CCCC3)nc3ccccc32)cc1 | inactive |
| C/C=C/C=C/C=O | inactive |
| O=C(O)c1cc(Br)c(O)c(Br)c1 | inactive |
| CC1=C(C/C=C(\C)CCC[C@H](C)CCC[C@H](C)CCCC(C)C)C(=O)c2ccccc2C1=O | inactive |
| CCc1cc(C2=C(C(=O)O)N(c3ccccc3C(F)(F)F)S(=O)(=O)c3ccccc32)cc2c1OCO2 | inactive |
| O=c1[nH]c2ccccc2n1CCCN1CCN(C(c2ccccc2)c2ccccc2)CC1 | inactive |
| COc1cc(-c2ccc(=O)[nH]n2)ccc1OC(F)F | inactive |
| CC(C)c1ccccc1C(C)C | inactive |
| CCc1cccc(N(C)C(N)=Nc2cccc3ccccc23)c1 | inactive |
| CCc1cc(Cc2cc(CC)c(N)c(CC)c2)cc(CC)c1N | inactive |
| O=C(Oc1ccccc1)c1ccc2ccccc2c1O | inactive |
| Cc1ccc(Cl)cc1N | inactive |
